“And” between values parts separate entries of the source, which are not always exact repeats. Equal entries are not always repeated. The campaign covered roughly 16,000 compounds. About 260 (1.6%) were called active. Not shown: some 14% with an inconclusive outcome. Calls follow the shape of the dose curve; as a rule, active = well fitted inhibition curve with a large enough effect; inconclusive = small, poorly fitted or top-dose-only effect; inactive = no such curve, though single readings can be large or run the other way. Only a selection was taken, and actives are over-represented in it overall. The source holds several records for some structures; these can differ, active in one and inactive in another. *1 amine or outer side, *2 acyl side, *3 side chain or, on linkers, in order; H or OH if unused. Where a SMILES comes first, the peptide text is derived from it. Bridges are numbered along the chain shown (N, C = ends). [ ]: non-standard residue; d: D form. The star is where a group is joined. X12 = NC1=N[C@@H]([C@H](N[*:1])C(=O)[*:2])C[C@H](O)N1; ΔAla(Z-3-ureido) = NC(=O)N/C=C(\N)C(=O)O; β3hOrn = NCCC[C@H](N)CC(=O)*; Dap = NC[C@H](N)C(=O)O
biological target: Rap guanine nucleotide exchange factor 4 (Homo sapiens) (UniProt Q8WZA2); test: Validation qHTS for antagonist of cAMP-regulated guanine nucleotide exchange factor 4 (EPAC2); details: EPAC2 Rap1B BODIPY-GDP exchange, fluorescence; series mostly up to 112 µM; activity, negative = inhibition: at the top concentration; also: nearly all actives have a fitted effect of over 40% in size
Sequence (Q8WZA2 whole entry, looked up): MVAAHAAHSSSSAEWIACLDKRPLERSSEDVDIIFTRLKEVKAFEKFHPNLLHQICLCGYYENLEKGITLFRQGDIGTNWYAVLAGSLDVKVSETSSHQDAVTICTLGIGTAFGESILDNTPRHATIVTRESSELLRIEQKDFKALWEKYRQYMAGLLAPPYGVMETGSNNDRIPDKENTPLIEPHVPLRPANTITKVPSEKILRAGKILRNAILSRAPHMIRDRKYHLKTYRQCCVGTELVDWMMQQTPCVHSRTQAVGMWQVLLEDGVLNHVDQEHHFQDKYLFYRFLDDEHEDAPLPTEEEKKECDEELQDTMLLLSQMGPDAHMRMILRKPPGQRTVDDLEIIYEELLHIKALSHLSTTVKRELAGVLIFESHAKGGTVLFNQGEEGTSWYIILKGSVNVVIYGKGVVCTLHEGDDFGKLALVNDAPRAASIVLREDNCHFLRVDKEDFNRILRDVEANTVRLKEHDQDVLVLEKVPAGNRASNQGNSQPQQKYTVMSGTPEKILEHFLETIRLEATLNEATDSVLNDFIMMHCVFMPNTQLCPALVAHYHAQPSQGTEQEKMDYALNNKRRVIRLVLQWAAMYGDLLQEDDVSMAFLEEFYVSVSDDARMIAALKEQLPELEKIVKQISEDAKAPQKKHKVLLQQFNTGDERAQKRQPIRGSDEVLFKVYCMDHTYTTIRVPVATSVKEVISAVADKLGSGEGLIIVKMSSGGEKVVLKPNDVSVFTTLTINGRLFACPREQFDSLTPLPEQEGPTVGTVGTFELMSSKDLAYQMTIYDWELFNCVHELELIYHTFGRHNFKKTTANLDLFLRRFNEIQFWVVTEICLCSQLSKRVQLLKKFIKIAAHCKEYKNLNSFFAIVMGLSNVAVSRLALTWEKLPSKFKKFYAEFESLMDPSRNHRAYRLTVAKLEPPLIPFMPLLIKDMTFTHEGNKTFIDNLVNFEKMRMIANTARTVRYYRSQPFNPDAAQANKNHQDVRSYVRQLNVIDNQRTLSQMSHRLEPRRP
Text: Principle Investigator: Xiaodong Cheng Ph.D. The University of Texas Medical Branch, […], TX MLPCN Grant: NS066510 In multi-cellular eukaryotic organisms, the effects of cAMP are transduced by two ubiquitously-expressed intracellular cAMP receptors, the classic protein kinase A/cAMP-dependent protein kinase (PKA/cAPK) and the more recently discovered exchange protein directly activated by cAMP/cAMP-regulated guanine nucleotide exchange factor (EPAC/cAMP-GEF). Both PKA and EPAC are ubiquitously expressed in all tissues, and an increase in intracellular cAMP levels will lead to the activation of both PKA and EPAC. Therefore, careful dissections of the individual role and relative contribution of EPAC and PKA within the overall cAMP signaling in various model systems are critical for further elucidating the mechanism of cAMP signaling. To date no EPAC-specific antagonists and agonist, as well as isoform-specific agonists have been reported, and developing EPAC-specific pharmacological probes to determine the physiological functions that EPAC play in the overall cAMP-mediated signaling remains a major challenge within the research field. Furthermore, identified regulators of EPAC may lead to new mechanism-based therapeutic strategies specifically targeting the EPAC / cAMP-signaling components as EPAC has been implicated to play important roles in major human pathological conditions such as diabetes, heart disease, and cancer. This qHTS will be used to screen the Molecular Libraries Small Molecule Repository (MLSMR) as a concentration-titration series using the NCGC unique quantitative screening (qHTS) platform to find activators for EPAC1. In addition, this assay will also be used as a counterscreen for the EPAC2 qHTS. This fluorescent based assay is developed and validated for EPAC1 that measures exchange using EPAC effector Rap1 complex with BODIPY-GDP, a GDP analog with a tethered fluorophores. Activators are identified by monitoring the change in fluorescence signal as the exchanged free BODIPY-GDP has a reduced fluorescence compared to Rap1-bound BODIPY-GDP. Increase in signal (activation) is the desired outcome for the EPAC1 agonist while no activity in this assay is desired for the EPAC2 agonist counterscreen. Reference: [1] de Rooij, J., Zwartkruis, F. J., Verheijen, M. H., Cool, R. H., Nijman, S. M., Wittinghofer, A., and Bos, J.L. (1998) Nature 396, 474-477.
Briefly, three uL of reagents (100 nM EPAC2, 250 nM RAP1B-BODIPY-GDP, 50 uM GDP) were dispensed into a 1536-well Greiner black solid-bottom medium binding assay plate. Controls and test compounds (23 nL) were transferred to the plate via a Kalypsys pin tool equipped with a 1536-pin array. The plates were centrifuged at 1,000 rpm for 15 seconds followed by 5 minute incubation at room temperature. The assay plates were read at 5 minute intervals for 30 minutes in the ViewLux plate reader using 480nm excitation and 540nm emission filters. The results were normalized to the agonist positive control of 6.5 mM cAMP.
Potency is read from the fitted curve at half-maximal effect.

Question: For `COc1ccc2[nH]cc(CCNc3ncnc4ccc(-c5ccccc5CN(C)C)cc34)c2c1`, which “activity, negative = inhibition” value is on record?
Answer: -13.1% (inactive)

Question: Which “activity, negative = inhibition” value does the source give for `Cn1c(=O)c(-c2ccccc2)nc2cnc(N3CCNCC3)nc21` here?
Answer: -20.6% (inactive)

Question: For `Cc1nc2cnc(Nc3ccccc3)nc2n(C[C@H]2CCCO2)c1=O`, which “activity, negative = inhibition” value is on record?
Answer: -3.7% (inactive)

Question: `COc1ccc(-c2nc3cnc(N(C)C)nc3n(Cc3cccs3)c2=O)cc1` was tested. Which “activity, negative = inhibition” value did it give?
Answer: 3.28% (inactive)

Question: For `CS(=O)(=O)Nc1cccc(-c2cncnc2Nc2ccccc2)c1`, which “activity, negative = inhibition” value is on record?
Answer: -7.64% (inactive)

Question: How did the “activity, negative = inhibition” value turn out when `FC(F)(F)c1cccc(-c2cn[nH]c2C2CCCN(Cc3cccn3-c3ccccn3)C2)c1` (centres undefined) was run?
Answer: -16.2% (inactive)

Question: How did the “activity, negative = inhibition” value turn out when `CCNc1ncc2ncc(=O)n(CCc3ccccc3)c2n1` was run?
Answer: -6.79% (inactive)

Question: For `COC(=O)N1CCC2(CCCN(Cc3ccccc3OC)C2)CC1`, which “activity, negative = inhibition” value is on record?
Answer: -12.2% (inactive)

Question: `CC(=O)OCC(=O)[C@@]1(O)CCC2C3CCC4=CC(=O)CC[C@]4(C)C3C(=O)C[C@]21C` (some centres undefined) was tested. Which “activity, negative = inhibition” value did it give?
Answer: -22.4% (inactive)

Question: With `COc1ccccc1CN1CC2(CCN(S(=O)(=O)c3ccccc3)CC2)C1` as the compound, how does the “activity, negative = inhibition” value read?
Answer: -22.4% (inactive)

Question: For `O=C(c1csnn1)N1CCC[C@@]2(CCN(Cc3nccs3)C2)C1`, which “activity, negative = inhibition” value is on record?
Answer: -18.4% (inactive)

Question: Which “activity, negative = inhibition” value does the source give for `Nc1nc2c(nc(Cl)n2C2OC(CO)C(O)C2O)c(=O)[nH]1` (centres undefined) here?
Answer: -5.51% (inactive)

Question: For `CCn1ccnc1C[C@@H]1COc2ccccc2O1`, which Potency is on record?
Answer: 20 µM (active)

Question: `CN(C)CCc1c[nH]c2ccc(Cn3cncn3)cc12` was tested. Which “activity, negative = inhibition” value did it give?
Answer: -7.05% (inactive)

Question: How did the “activity, negative = inhibition” value turn out when `C/C(Nc1ccc2oc(=O)ccc2c1)=C1/C(=O)CC2[C@@H]1C2(C)C` (some centres undefined) was run?
Answer: 25% (inactive)

Question: `CC1C(O)CC2C(C(=O)O)=CO[C@@H](O[C@H]3OC(CO)C(O)C(O)C3O)C21` (some centres undefined) was tested. Which “activity, negative = inhibition” value did it give?
Answer: -1.93% (inactive)

Question: `O=C(C(=O)N1CCOc2ccc(CN3CCN(Cc4ccccn4)CC3)cc2C1)c1ccccc1` was tested. Which “activity, negative = inhibition” value did it give?
Answer: -2.87% (inactive)

Question: `CC(C)(C)c1ccc(C(=O)C[N+]2(C)CCCc3ccccc32)cc1` (centres undefined) was tested. Which “activity, negative = inhibition” value did it give?
Answer: -5.47% (inactive)

Question: `COCCn1c(=O)c(-c2ccc(OC)cc2)nc2cnc(Oc3cccc(Cl)c3)nc21` was tested. Which “activity, negative = inhibition” value did it give?
Answer: -28.7% (inactive)

Question: Which “activity, negative = inhibition” value does the source give for `CC(=O)NC(=O)c1ccccc1O` here?
Answer: 23.4% (inactive)

Question: With `C=C(C)C1CC=C(CO)CC1` (centres undefined) as the compound, how does the “activity, negative = inhibition” value read?
Answer: -12.9% (inactive)

Question: How did the “activity, negative = inhibition” value turn out when `COc1ccc2[nH]cc(CCNc3nc(-c4cccc(NS(C)(=O)=O)c4)nc4ccccc34)c2c1` was run?
Answer: -18.1% (inactive)

Question: For `CC(C)c1ccc2c(c1)c(SC(C)(C)C)c(CC(C)(C)C(=O)O)n2Cc1ccc(Cl)cc1`, which Potency is on record?
Answer: inactive and 50.1 µM (active)

Question: For `CN[C@@H]1[C@H](O[C@H]2[C@H](O[C@H]3[C@H](O)[C@@H](O)[C@H](N=C(N)N)[C@@H](O)[C@@H]3N=C(N)N)O[C@@H](C)[C@]2(O)CO)O[C@@H](CO)[C@H](O)[C@H]1O`, which “activity, negative = inhibition” value is on record?
Answer: -7.91% (inactive)

Question: How did the “activity, negative = inhibition” value turn out when `Cc1nc2cnc(N3CCN(C)CC3)nc2n(C[C@H]2CCCO2)c1=O` was run?
Answer: -7.61% (inactive)

Question: `Cc1cc(-c2ccnc(-n3ncc(C(=O)NCCc4ccncc4)c3C)n2)c(C)s1` was tested. Which “activity, negative = inhibition” value did it give?
Answer: -15.8% (inactive)

Question: For `c1ccc2c(Nc3ccncc3)nc(-c3ccoc3)nc2c1`, which “activity, negative = inhibition” value is on record?
Answer: -19% (inactive)

Question: Which “activity, negative = inhibition” value does the source give for `COc1ccc(-n2c(=O)c(-c3cn(C)c4ccccc34)nc3cnc(OC)nc32)cc1` here?
Answer: -21.3% (inactive)

Question: How did the “activity, negative = inhibition” value turn out when `O=c1c(O)c(Br)ccc2c(Br)c(O)c(O)c(O)c12` was run?
Answer: 6.67% (inactive)

Question: `COc1ccc(CN(C)CCn2cc(C(=O)N3CCSCC3)nn2)cc1C` was tested. Which “activity, negative = inhibition” value did it give?
Answer: -9.24% (inactive)

Question: How did the “activity, negative = inhibition” value turn out when `Cc1cnc(CNc2cc(-c3c(C)noc3C)ncn2)cn1` was run?
Answer: -8.53% (inactive)

Question: `CC1OC(OCC2OC(Oc3c(-c4ccc(O)c(O)c4)oc4cc(O)cc(O)c4c3=O)C(O)C(O)C2O)[C@@H](O)C(O)C1O` (some centres undefined) was tested. Which Potency did it give?
Answer: inactive

Question: `CC(O)[C@@H](N)C(=O)O` (some centres undefined) was tested. Which “activity, negative = inhibition” value did it give?
Answer: 12.4% (inactive)

Question: `Cc1cnc(-n2ncc(C(=O)N3CCN(C(C)C)CC3)c2-c2ccco2)nc1-c1ccc(F)cc1` was tested. Which “activity, negative = inhibition” value did it give?
Answer: 3.02% (inactive)

Question: For `CCOC(=O)N1CCC(N2CCOc3ccc(CN4CCC(O)(c5cccnc5)CC4)cc3C2)CC1`, which Potency is on record?
Answer: 79.4 µM (active)

Question: `CCCC1C(=O)N2C(N(C)C)=Nc3ccc(C)cc3N2C1=O` (centres undefined) was tested. Which “activity, negative = inhibition” value did it give?
Answer: -16.8% [at 56.6 µM] (inactive)

Question: Which “activity, negative = inhibition” value does the source give for `c1ccc(CNc2ncncc2-c2cccnc2)cc1` here?
Answer: -8.54% (inactive)

Question: For `C/C=C/C=N/NC(=O)c1ccncc1`, which “activity, negative = inhibition” value is on record?
Answer: -17.4% (inactive)

Question: Which “activity, negative = inhibition” value does the source give for `O=C(c1cn(CC2CCCN(Cc3cc4ccccc4s3)C2)nn1)N1CCCC1` (centres undefined) here?
Answer: -18.8% (inactive)

Question: How did the “activity, negative = inhibition” value turn out when `COc1ccccc1-c1ccc(C(=O)N(C)C(C)c2ccon2)c(N2CCN(c3ccccc3F)CC2)n1` (centres undefined) was run?
Answer: -16.9% (inactive)

Question: For `COc1ccc(NC(=O)N2CC3(CCN(C(C)=O)CC3)C2)cc1`, which “activity, negative = inhibition” value is on record?
Answer: -19.7% (inactive)

Question: How did the “activity, negative = inhibition” value turn out when `NCCC[C@H](N)CC(=O)N[C@H]1CNC(=O)[C@H]([C@H]2C[C@H](O)NC(N)=N2)NC(=O)/C(=C/NC(N)=O)NC(=O)[C@H](CO)NC(=O)[C@H](CO)NC1=O` (β3hOrn-[Dap]SS[ΔAla(Z-3-ureido)][X12]; lactam 1-C) was run?
Answer: -5.63% (inactive)

Question: How did the “activity, negative = inhibition” value turn out when `COc1cccc(Nc2ncc3ncc(=O)n(C4CC4)c3n2)c1` was run?
Answer: -20.3% (inactive)

Question: How did the “activity, negative = inhibition” value turn out when `Cc1c(O)cc2c(c1C)O[C@](C)(CCC[C@H](C)CCC[C@H](C)CCCC(C)C)CC2` was run?
Answer: -45.9% (inactive)

Question: `Cn1nccc1C(=O)NCC1CCC2(CCN(Cc3c(O)ccc4ccccc34)CC2)O1` (centres undefined) was tested. Which “activity, negative = inhibition” value did it give?
Answer: -14% (inactive)

Question: With `CCOC(=O)N1CCN(Cc2ccc3c(c2)CN(C(=O)c2cccc(-n4cccn4)c2)CCO3)CC1` as the compound, how does the “activity, negative = inhibition” value read?
Answer: -2.38% (inactive)

Question: For `CN1CCC(=O)N([C@H](CO)Cc2ccccc2)CC1`, which “activity, negative = inhibition” value is on record?
Answer: 1.88% (inactive)

Question: How did the Potency turn out when `CCC(C)[C@H]1COCCS(=O)(=O)N1Cc1ccc(C)cc1` (some centres undefined) was run?
Answer: 79.4 µM (active)

Question: `Cc1cccc(CNc2ccnc(-c3cccnc3)n2)c1` was tested. Which “activity, negative = inhibition” value did it give?
Answer: -17.6% (inactive)
